Data taken from PubChem BioAssay AID1159580 (chemical genetic matrix, 2015).
Screen size: about 5,500 compounds; about 2,000 (36%) were called active. Inconclusive results (about 18%) are left out. No stated cut-off is given here; in the data, active means normalized growth mostly below about 0.91 (no sharp cut-off); inconclusive means no clear call, values can overlap the other calls; inactive means mostly above about 0.92. Some of the results follow.

Experiment: chemical genetic growth profiling, strain panel (AID 1159580);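 further: tested at 20 µM; growth read once vehicle control cultures reached saturation at 30 °C; 1 = growth at the plate median or of vehicle wells; lower values mean less growth of the strain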
Details: growth OD

Measured: normalized growth

O=C(O[C@@H]1Cc2c(O)cc(O)cc2O[C@@H]1c1cc(O)c(O)c(O)c1-c1c([C@H]2Oc3cc(O)cc(O)c3C[C@H]2O)cc(O)c(O)c1O)c1cc(O)c(O)c(O)c1
active: S. cerevisiae deletion strains, locus YJL187C, strain SWE1 (second series), active compounds read low 0.0786 | S. cerevisiae deletion strains, locus YKL190W, strain CNB1, active compounds read low 0.0679 | S. cerevisiae deletion strains, locus YKR001C, strain vps1, active compounds read low 0.487 | S. cerevisiae deletion strains, locus YLR039C, strain RIC1, active compounds read low 0.136 | S. cerevisiae deletion strains, locus YLR058C, strain SHM2, active compounds read low 0.0917 | S. cerevisiae deletion strains, locus YLR102C, strain apc9, active compounds read low 0.885 | S. cerevisiae deletion strains, locus YLR262C, strain YPT6, active compounds read low 0.222 | S. cerevisiae deletion strains, locus YLR268W, strain sec22, active compounds read low 0.225 | S. cerevisiae deletion strains, locus YLR330W, strain CHS5, active compounds read low 0.488 | S. cerevisiae deletion strains, locus YLR371W, strain rom2, active compounds read low 0.667 | S. cerevisiae deletion strains, locus YLR418C, strain cdc73, active compounds read low 0.238 | S. cerevisiae deletion strains, locus YML016C, strain PPZ1, active compounds read low 0.0734 | S. cerevisiae deletion strains, locus YML032C, strain rad52, active compounds read low 0.808 | S. cerevisiae deletion strains, locus YML124C, strain tub3, active compounds read low 0.733 | S. cerevisiae deletion strains, locus YMR058W, strain fet3, active compounds read low 0.455 | S. cerevisiae deletion strains, locus YMR223W, strain ubp8, active compounds read low 0.571 | S. cerevisiae deletion strains, locus YMR263W, strain SAP30, active compounds read low 0.386 | S. cerevisiae deletion strains, locus YMR307W, strain GAS1, active compounds read low 0.343 | S. cerevisiae deletion strains, locus YNL067W, strain RPL9B, active compounds read low 0.138 | S. cerevisiae deletion strains, locus YNL128W, strain TEP1, active compounds read low 0.0913 | S. cerevisiae deletion strains, locus YNL153C, strain GIM3, active compounds read low 0.201 | S. cerevisiae deletion strains, locus YNL209W, strain ssb2, active compounds read low 0.822 | S. cerevisiae deletion strains, locus YNL233W, strain BNI4, active compounds read low 0.299 | S. cerevisiae deletion strains, locus YNL307C, strain MCK1, active compounds read low 0.831 | S. cerevisiae deletion strains, locus YNR052C, strain pop2, active compounds read low 0.246 | S. cerevisiae deletion strains, locus YOL006C, strain TOP1, active compounds read low 0.168 | S. cerevisiae deletion strains, locus YOL147C, strain pex11, active compounds read low 0.662 | S. cerevisiae deletion strains, locus YOR061W, strain CKA2, active compounds read low 0.163 | S. cerevisiae deletion strains, locus YOR069W, strain VPS5, active compounds read low 0.128 | S. cerevisiae deletion strains, locus YOR106W, strain vam3, active compounds read low 0.817 | S. cerevisiae deletion strains, locus YOR136W, strain idh2, active compounds read low 0.645 | S. cerevisiae deletion strains, locus YOR144C, strain elg1, active compounds read low 0.774 | S. cerevisiae deletion strains, locus YOR184W, strain ser1, active compounds read low 0.346 | S. cerevisiae deletion strains, locus YOR316C, strain cot1, active compounds read low 0.863 | S. cerevisiae deletion strains, locus YPL051W, strain arl3, active compounds read low 0.822 | S. cerevisiae deletion strains, locus YPR163C, strain tif3, active compounds read low 0.756 | S. cerevisiae deletion strains, locus YPR167C, strain met16, active compounds read low 0.785 | S. cerevisiae deletion strains, strain wtn01, active compounds read low 0.335 | S. cerevisiae strains, strain wild type, active compounds read low 0.0644
inactive: S. cerevisiae deletion strains, locus YJL187C, strain SWE1, active compounds read low 0.981 | S. cerevisiae deletion strains, locus YKL009W, strain mrt4, active compounds read low 1.08 | S. cerevisiae deletion strains, locus YKL068W, active compounds read low 1.03 | S. cerevisiae deletion strains, locus YKL085W, strain MDH1 (second series), active compounds read low 0.994 | S. cerevisiae deletion strains, locus YKL085W, strain MDH1, active compounds read low 0.994 | S. cerevisiae deletion strains, locus YKL160W, strain elf1, active compounds read low 0.968 | S. cerevisiae deletion strains, locus YKR026C, strain gcn3, active compounds read low 1.03 | S. cerevisiae deletion strains, locus YKR091W, strain srl3, active compounds read low 1.02 | S. cerevisiae deletion strains, locus YLL001W, strain dnm1, active compounds read low 0.986 | S. cerevisiae deletion strains, locus YLL026W, active compounds read low 1.03 | S. cerevisiae deletion strains, locus YLL041C, strain sdh2, active compounds read low 1.04 | S. cerevisiae deletion strains, locus YLR027C, strain aat2, active compounds read low 1 | S. cerevisiae deletion strains, locus YLR221C, strain rsa3, active compounds read low 0.989 | S. cerevisiae deletion strains, locus YLR258W, strain gsy2, active compounds read low 1.02 | S. cerevisiae deletion strains, locus YLR262C, strain YPT6 (second series), active compounds read low 0.89 | S. cerevisiae deletion strains, locus YLR320W, strain mms22, active compounds read low 1.01 | S. cerevisiae deletion strains, locus YLR342W, strain FKS1, active compounds read low 0.957 | S. cerevisiae deletion strains, locus YLR357W, strain rsc2, active compounds read low 0.9 | S. cerevisiae deletion strains, locus YLR370C, strain arc18, active compounds read low 1 | S. cerevisiae deletion strains, locus YLR384C, strain iki3, active compounds read low 1.02 | S. cerevisiae deletion strains, locus YML120C, strain ndi1, active compounds read low 1 | S. cerevisiae deletion strains, locus YMR078C, strain ctf18, active compounds read low 0.927 | S. cerevisiae deletion strains, locus YMR125W, strain sto1, active compounds read low 1.04 | S. cerevisiae deletion strains, locus YMR129W, active compounds read low 1.02 | S. cerevisiae deletion strains, locus YMR205C, strain PFK2, active compounds read low 0.978 | S. cerevisiae deletion strains, locus YMR231W, strain pep5, active compounds read low 0.942 | S. cerevisiae deletion strains, locus YNL071W, strain lat1, active compounds read low 1.02 | S. cerevisiae deletion strains, locus YNL248C, strain rpa49, active compounds read low 1.02 | S. cerevisiae deletion strains, locus YNL250W, strain rad50, active compounds read low 0.963 | S. cerevisiae deletion strains, locus YNL271C, strain bni1, active compounds read low 0.974 | S. cerevisiae deletion strains, locus YNL298W, strain CLA4, active compounds read low 1 | S. cerevisiae deletion strains, locus YNL322C, strain KRE1 (second series), active compounds read low 1.03 | S. cerevisiae deletion strains, locus YNR049C, strain mso1, active compounds read low 1.03 | S. cerevisiae deletion strains, locus YOL012C, strain htz1 0.228 | S. cerevisiae deletion strains, locus YOR001W, strain rrp6, active compounds read low 0.981 | S. cerevisiae deletion strains, locus YOR070C, strain gyp1, active compounds read low 0.972 | S. cerevisiae deletion strains, locus YOR080W, strain dia2, active compounds read low 1.02 | S. cerevisiae deletion strains, locus YOR083W, strain WHI5, active compounds read low 0.937 | S. cerevisiae deletion strains, locus YOR265W, strain rbl2, active compounds read low 0.984 | S. cerevisiae deletion strains, locus YOR270C, strain vph1, active compounds read low 0.977 | S. cerevisiae deletion strains, locus YOR290C, strain snf2, active compounds read low 0.989 | S. cerevisiae deletion strains, locus YPL078C, strain atp4, active compounds read low 0.99 | S. cerevisiae deletion strains, locus YPL106C, strain sse1, active compounds read low 0.941 | S. cerevisiae deletion strains, locus YPL240C, strain hsp82, active compounds read low 1 | S. cerevisiae deletion strains, locus YPR119W, strain clb2, active compounds read low 0.981 | S. cerevisiae deletion strains, locus YPR141C, strain kar3, active compounds read low 0.988
